Measurements: PubChem BioAssay AID2613 (National Center for Advancing Translational Sciences (NCATS), 2010)
Records with an inconclusive call do not appear. A call without a number means that no potency is given here. Activity calls are given as the source filed them. Calls follow the shape of the dose curve; as a rule, active = well fitted inhibition curve with a large enough effect; inconclusive = small, poorly fitted or top-dose-only effect; inactive = flat fitted curve, though single readings scatter.

target: Lysosomal acid glucosylceramidase (Homo sapiens) (UniProt P04062); test: qHTS Assay for Inhibitors and Activators of N370S glucocerebrosidase as a Potential Chaperone Treatment of Gaucher Disease: Activity in N370S Spleen Homogenate Using a Red Fluorescent Substrate; details: red fluorogenic substrate; series mostly up to 49.6 µM
Sequence (P04062 whole entry N409S): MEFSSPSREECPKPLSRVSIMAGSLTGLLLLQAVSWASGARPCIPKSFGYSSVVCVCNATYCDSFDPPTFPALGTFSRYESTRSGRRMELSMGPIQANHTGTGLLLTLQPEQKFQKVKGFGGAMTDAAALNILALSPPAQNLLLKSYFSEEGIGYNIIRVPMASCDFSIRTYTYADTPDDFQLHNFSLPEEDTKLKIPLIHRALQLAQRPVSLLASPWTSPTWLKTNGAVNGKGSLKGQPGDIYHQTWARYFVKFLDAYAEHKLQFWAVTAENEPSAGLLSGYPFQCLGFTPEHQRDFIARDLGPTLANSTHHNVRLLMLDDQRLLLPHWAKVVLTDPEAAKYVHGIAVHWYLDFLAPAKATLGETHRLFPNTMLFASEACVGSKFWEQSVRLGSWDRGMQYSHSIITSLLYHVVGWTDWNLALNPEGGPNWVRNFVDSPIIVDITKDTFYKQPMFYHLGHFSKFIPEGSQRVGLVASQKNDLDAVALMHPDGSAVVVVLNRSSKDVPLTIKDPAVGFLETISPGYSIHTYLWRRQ
Description: NIH Chemical Genomics Center [NCGC]
NIH Molecular Libraries Probe Production Centers Network [MLPCN]
Assay Submitter (PI): Wei Zheng
Glucocerebrosidase (GC) catalyzes the hydrolysis of beta-glucocerebroside to glucose and ceramide in lysosomes. Mutations in the glucocerebrosidase gene result in Gaucher disease, an autosomal recessive lysosomal storage disorder. Many of the mutations encountered in patients with Gaucher disease are missense alterations that may cause misfolding, decreased stability and/or mistrafficking of this lysosomal protein. […] These inhibitors include iminosugar analogs and three non-iminosugar inhibitors identified from a previous HTS of 62,000 compounds with the wild type recombinant enzyme. However, the enhancement of enzyme activity by the chaperone action of an enzyme inhibitor must be balanced against the direct inhibition of the enzyme. An enzyme activator could also function as a chaperone by binding to the enzyme and helping to correct its misfolding and mistrafficking. While activators for GC have not yet been identified, they may have better therapeutic potential than inhibitors. Therefore the discovery and development of chemical activators may provide a new strategy for the chaperone therapy.
We have optimized a new assay using N370S mutant GC derived from the spleen of a Gaucher patient. […] In addition, the MLPCN compound library has expanded, which increases the chance of finding new and better probes.
This confirmation assay tests for compound activity in spleen homogenate from a patient homozygous for the N370S mutation using an alternate resorufin-based substrate.
NCGC Assay Protocol Summary:
This is a fluorogenic enzyme assay with resorufin-beta-D-glucopyranoside as the substrate and mutant N370S glucocerebrosidase from human spleen homogenate as the enzyme preparation. Upon the hydrolysis of this fluorogenic substrate, the resulting product, […] which can be detected by a standard fluorescence plate reader. Data were normalized to the controls for basal activity (without enzyme) and 100% activity (with enzyme). The AC50 values were determined from concentration-response data modeled with the standard Hill equation.
Assay buffer: 50 mM citric acid (titrated with potassium phosphate to pH 5.0), 100 mM potassium chloride, 10 mM sodium chloride, 1 mM magnesium chloride, 0.01% Tween-20.
1536-well assay protocol:
(1) Add 2 ul/well of spleen homogenate (27 ug final)
(2) Add 23 nL compounds in DMSO solution. The final titration was 0.5 nM to 58 uM.
(3) Add 2 ul of substrate (1 mM final)
(4) Incubate at 37C for 40 min.
(5) Add 2 ul stop solution (1M NaOH and 1M Glycine mixture, pH 10)
(6) Detect the assay plate in a ViewLux plate reader (PerkinElmer) with Ex=365 nm and Em=440nm.
Keywords: Glucocerebrosidase, beta-glucosidase, Gaucher Disease, pharmacological chaperone, chaperone therapy, high throughput screening, glucocerebrosidase inhibitor, MLSMR, MLSCN, NIH Roadmap, qHTS and NCGC

Row | SMILES | Potency
1 | O=C(Nc1ccccc1)c1ccc(NS(=O)(=O)c2ccccc2)cc1 | inactive
2 | COc1ccc(Nc2nc(-c3cccs3)nc3ccccc23)cc1 | 2.51 µM (active)
3 | Cc1cc(N2CCOCC2)nc2ccc(NC(=O)CCC(=O)NC3CCCCC3)cc12 | inactive
4 | O=C(COc1ccccc1C(=O)c1cnn(-c2ccccc2)c1)Nc1ccccc1 | inactive
5 | O=C(Nc1nccs1)c1ccc(NS(=O)(=O)c2ccc(Cl)cc2)cc1 | inactive
6 | c1ccc2c(NCC3CCCO3)nc(N3CCOCC3)nc2c1 (stereo not given) | inactive
7 | O=C(/C=C/c1ccc(O)cc1)c1ccc(O)cc1O | 4.47 µM (active)
8 | COc1cc(OC)c2c(N)c(C#N)c(C(F)(F)C(F)(F)F)nc2c1 | inactive
9 | Cc1cc(N2CCC(C)CC2)nc2ccc(NC(=O)C3CCC(C)CC3)cc12 (stereo not given) | 11.2 µM (active)
10 | Cc1cc(N2CCN(c3ncccn3)CC2)nc2ccc(NC(=O)C3CCC(C)CC3)cc12 (stereo not given) | 5.01 µM (active)
11 | COc1cccc(NC(=O)CSc2nc3ccccc3c(=O)n2Cc2cccs2)c1 | inactive
12 | CCOc1ccc(N(CC(=O)Nc2ccc(C)cc2)S(=O)(=O)c2c(C)[nH]c(=O)[nH]c2=O)cc1 | 12.6 µM (active)
13 | Nc1nc(-c2ccccc2)c(N=Nc2ccc(Cl)cc2)s1 | inactive
14 | CCCNC(=O)COC(=O)c1ccccc1OCC(=O)Nc1ccc(Br)cc1 | inactive
15 | CC(=O)Nc1ccc(NC(=O)COc2ccccc2C(=O)Nc2cccc(Cl)c2Cl)cc1 | inactive
16 | O=C(COc1ccccc1[N+](=O)[O-])Nc1ccc(Br)cc1 | inactive
17 | CCc1ccc(NC(=O)c2cnn3c(C(F)F)cc(C)nc23)cc1 | inactive
18 | Cc1cc(C)n2ncc(C(=O)Nc3ccc(Cl)c(Cl)c3)c2n1 | inactive
19 | Clc1ccccc1-c1nccc(NCc2ccccc2)n1 | 3.55 µM (active)
20 | CCN(CC)c1cc(C)c2cc(NC(=O)C3CCC(C)CC3)ccc2n1 (stereo not given) | 28.2 µM (active)

Row | SMILES | Potency
21 | Cc1ccc(C)c(N2CCN(C(=O)CCC(=O)Nc3ccc4nc(N5CCOCC5)cc(C)c4c3)CC2)c1 | 15.8 µM (active)
22 | COC(=O)c1ccccc1NC(=O)c1ccc2c(c1)C(=O)N(Cc1ccccc1)C2=O | inactive
23 | OCCNc1nc(Nc2ccc(Cl)cc2)nc(N2CCCC2)n1 | 35.5 µM (active)
24 | N=c1c2c(-c3ccccc3)c(-c3ccccc3)n(Cc3ccco3)c2ncn1CCCn1ccnc1 | 7.94 µM (active)
25 | COc1cc2c(cc1NC(=O)COC(=O)[C@@H](NC(=O)c1ccccc1)C(C)C)oc1ccccc12 | inactive
26 | N#Cc1ccccc1Sc1ccccc1C(=O)OCC(=O)NC12CC3CC(CC(C3)C1)C2 | inactive
27 | Cc1cc(C)cc(N(CC(=O)NC2CCC(C)CC2)S(=O)(=O)c2c(C)[nH]c(=O)[nH]c2=O)c1 (stereo not given) | 0.562 µM (active)
28 | Cc1ccc(Cl)cc1NC(=O)c1ccccc1OCC(=O)Nc1ccc(Cl)cc1 | inactive
29 | CCc1cc(C(=O)N/N=C/c2c(C)[nH]c3ccccc23)cs1 | inactive
30 | S=C(NCCCc1cnc[nH]1)NCCCN(Cc1ccc(Cl)c(Cl)c1)c1ccc(Br)cn1 | 2.24 µM (active)
31 | CCOc1ccccc1NC(=O)CN(c1ccc(C)cc1)S(=O)(=O)c1c(C)noc1C | inactive
32 | Cc1cccc(/C=N/NC(=O)NC23CC4CC(CC(C4)C2)C3)n1 | inactive
33 | COc1ccccc1NC(=O)COc1ccccc1C(=O)Nc1ccccc1 | inactive
34 | O=C(Nc1cnn(Cc2ccc(F)cc2)c1)c1cnn2c(C(F)F)cc(-c3ccccc3)nc12 | inactive
35 | O=S(=O)(c1ccc(Cl)cc1)N1CCN(c2nc(-c3cccs3)nc3ccccc23)CC1 | 0.891 µM (active)
36 | COc1ccccc1OCC(=O)Nc1oc(-c2ccccc2)c(-c2ccccc2)c1C#N | inactive
37 | CCN(CC)c1ccc(C(=O)Nc2ccc3nc(N4CCOCC4)cc(C)c3c2)cc1 | 15.8 µM (active)
38 | CCCCNC(=O)c1ccc(NS(=O)(=O)c2ccccc2)cc1 | inactive
39 | COc1cccc(CN(C)c2nc(-c3cccs3)nc3ccccc23)c1 | 2.51 µM (active)
40 | COc1ccccc1C(=O)COC(=O)c1ccccc1OCC(=O)Nc1ccc(SC(F)F)cc1 | inactive
